The target of the first assay is VWA3A. The experiment in a line: pooled miR-30 sensor sort-seq; sequence = guide strand. To be noted: shRNA.
As for TAAATTGTTGTGACTCACGGGA, the sensor-assay potency score (higher = more potent) is 0.0538. The same measure, in the same setting: under TTCAGCTGGAGGTCGCAGCCGC stands -0.797; under TTCTGCATCATTTTTCTTCTGG, 0.433; under TTAGCTGAAGTGTCTTTGGTTT, -0.499. The same measure, in the same setting: under TTTAGGACAAGGCTGCAGCTTG stands -0.774; under TCGAGCAGTACAACCACCCTTT, 0.012.

On to TTCACATCTCTTTTCTCCCTGA, for which the sensor-assay potency score (higher = more potent) was 0.334. Take TTTCACATCTCTTTTCTCCCTG: the sensor-assay potency score (higher = more potent) turned out to be 0.76. TGAATGTTCTTCACTGTCCCGT displayed a sensor-assay potency score (higher = more potent) of -0.182. Sequence TAGTGCTCCATCTTTGGGCTGT registered a sensor-assay potency score (higher = more potent) of 0.398. Same read-out and setting: under TTGGTGTTTGTCTTTGTCCTTG stands -0.376; under TACATCCGCATAGCTCTGCTGA, -0.863.

In a further assay the target is WBSCR16. The description is as above. To be noted: shRNA.
ATAGACTTCTCCTTTATCCGTC displayed a sensor-assay potency score (higher = more potent) of 0.592. On to AATCTTTTGGTCCAGCTCCAGG, for which the sensor-assay potency score (higher = more potent) was -1.82. On the same count and under the same terms, under TTATCCGTCAGGAACAGACTAT stands -0.761; under TTAGCCTCGATTCTCTTCCTGA, -0.0373. In turn, TAGACTTCTCCTTTATCCGTCA registered a sensor-assay potency score (higher = more potent) of -0.137. The same measure, in the same setting: under TTTAACACTGCACAGCCCGTGC stands -0.959; under TATTGTAGTGACCCAGACCTGT, -0.394; under TTTTGGTCCAGCTCCAGGCGAT, -1.09. TTCTTAACTTTTCCAAGCCAGG registered a sensor-assay potency score (higher = more potent) of -1.27. Regarding TTCTGGGTTGAACTCCGTCAAG, the sensor-assay potency score (higher = more potent) was -1.57. The same measure, in the same setting: under TTTCGTAACATCCGCAGTCTTA stands -0.626; under TCATTTTCGACCACCTTTCTTC, 0.23.

A further assay concerns the target WDFY1. Described as above. The settings on record: shRNA.
Sequence TCTTTCACTACACATTAGCTGT displayed a sensor-assay potency score (higher = more potent) of -0.731. Same read-out and setting: under TTCCACACTGCAATTCCGCCGT stands -0.441; under TTCATCTTTGATGGAGTCGTAA, -0.712; under TTTCACTACACATTAGCTGTTC, 0.757. Same read-out and setting: under TTGACCACTGTCTCTTTTCAGC stands -0.843; under TAACTTGAGCGCTTGCTGCTGC, 0.171; under TAACAAGAATCACAAACCCGGA, -0.759. TTGAGGGTTGTGATGACTGAAC came in with a sensor-assay potency score (higher = more potent) of -1.35. Turning to TTCTCTGCTAACATCCATGTTC, the sensor-assay potency score (higher = more potent) is -0.775.

For the sequence TTTCTTCTCTTCCTCATCCTGG, the sensor-assay potency score (higher = more potent) was -0.185. In turn, TTGATCGCCTCCTTAAACCTTT had a sensor-assay potency score (higher = more potent) of -0.0804. Turning to TATAAAACAAATTTAGTCCTTT, the sensor-assay potency score (higher = more potent) amounted to 0.214.

The target of another assay is WDR33. Described as above. The settings on record: shRNA.
Sequence TAGATTATATCGATCTCGCATT returned a sensor-assay potency score (higher = more potent) of -0.783. The same measure, in the same setting: under TTGTAGTCTATGGTTTTTCGGT stands -0.753.

In turn, TTCAATTTTAAGTTGCTCCAGA yielded a sensor-assay potency score (higher = more potent) of 0.632. The sequence TAGGATTATTCAACATTCCTAT returned a sensor-assay potency score (higher = more potent) of -0.157.

Values taken from the OligoGym collection.
Also: reference of the scale not given here.
